In all, about 53,000 compounds went through this assay and about 900 (1.7%) showed an effect of 50% or more. The entries come from a sample that favours strong results as a whole.

This assay has as its system Mycobacterium tuberculosis. Kind of assay: Cornell - Phenotypic assay to identify agents that inhibit growth of Mycobacterium tuberculosis. Format: functional. As to conditions: 10 mM as filed; unlikely as a test dose. The arrangement: scale not given: direction of the effect not stated beside the values.
For the compound `CNC(=O)c1sc2ccccc2c1C1CCN(c2cc(C)nc(C)n2)C1` (stereo unspecified), the “Percent Effect” value came to -31.24%.
The value for `O=C(NCc1ccccc1)[C@H]1C[C@@H]2CN(C(=O)NC3CCCC3)C[C@H]1O2` was -33.72%; that for `CC(C)c1cc(C2CCCN2C(=O)CN2C(=O)OC(C)(C)C2=O)no1` (stereo unspecified) was 16.26%.
Consider `Cc1nc(NCc2cccc(F)c2)cc(C2CCNCC2)n1.Cl`, for which the “Percent Effect” value is reported as -9.727%.
As for `C=C/C=c1\c(=C/C)oc2c(NCc3ccccc3)nc(CC)nc12`, the “Percent Effect” value is reported as 44.26%.
For the compound `COc1cc(C2Nc3cc(Cl)ccc3C3=NCCN32)ccc1O` (stereo unspecified), the “Percent Effect” value turned out to be 80.22%.
As for `CCc1nnc(CN(C)C(=O)C2CC(=O)N(C3CC3)C2)o1` (stereo unspecified), the figure is 20.13%.
The value for `Cc1cc(-c2cnc(N3CCCCCC3)nc2-c2cccnc2C)on1` was 62.64%; that for `COc1ccc2c(ccn2CC(=O)N2CCCC2Cn2cccn2)c1` (stereo unspecified) was 24.26%.
Consider `CN(C)Cc1cccc(-c2cccnc2C(=O)NCc2ccco2)c1`, for which the “Percent Effect” value is on record as 0.1793%.
As for `Cc1noc(Cl)c1CCC(=O)N1CCCCC1Cn1cccn1` (stereo unspecified), the “Percent Effect” value was -3.884%.
The value for `Cc1cccc(NC2CCN(C(=O)Nc3cc(F)cc(F)c3)CC2)n1` was -33.08%; that for `CCN1CCCC1CNC(=O)Cc1c(C)n[nH]c1-c1ccc(OC)cc1` (stereo unspecified) was 17.71%.
The value for `Cc1ccc(C)c(S(=O)(=O)CCN2CCCC2Cn2cncn2)c1` (stereo unspecified) was 23.02%; that for `Br.Cc1ccc(C(=O)CN(C2=NCCCCC2)c2ccccc2)cc1` was 29.09%; that for `CCCS(=O)(=O)NCCn1ccc(-c2cccs2)n1` was -17.91%.
As for `c1ccc2oc(CCCN3CCCC3Cn3cncn3)nc2c1` (stereo unspecified), the figure is 23.86%; as for `c1cnc2[nH]c(C3CCCC3)c(CN3CCOCC3)c2c1`, 24.1%.
For `COC(=O)N1CCN2C[C@H](CO)[C@@H](c3ccccc3)[C@H]2C1`, the “Percent Effect” value is 9.303%.
The value for `CCN1C(=O)CC[C@@H]2N(C(=O)CCn3nccc3C)CCCC[C@@]21C` was 10.33%.
With `Cn1ncnc1NCc1ccc(Cl)cc1`, the “Percent Effect” value is listed as -4.993%.
Take `CC(C)OCCCNC(=O)CN1CCN(c2nccs2)CC1`: the “Percent Effect” value turned out to be 4.56%.
As for `O=C(COCC1CC1)Nc1ncccc1O`, the figure is -3.464%; as for `O=C1CN([C@@H]2CC[C@@H](NS(=O)(=O)c3ccccc3)[C@H]2O)CCN1`, 55.41%; as for `Cl.Cn1cncc1CN1CCc2nc3sccc3c(=O)n2CC1`, 43.45%.
As for `Cc1ccccc1CC(=O)N1CCCn2cncc2C1`, the figure is -17.85%.
`CC(C)Cn1nc(-c2ccc(C(=O)O)cc2)cc1-c1ccc(F)cc1`: the “Percent Effect” value stood at 92.09%.
As for `O=C1NC2(CCc3ccccc31)CCN(C(=O)c1ccncc1)C2` (stereo unspecified), the “Percent Effect” value was 9.772%.
As for `O=C(CCc1ccco1)N1CCC(Nc2cccnn2)CC1`, the figure is -37.65%.
For `COc1cccc(NC(=O)N2CC[C@@H]3CN(C)S(=O)(=O)[C@@H]3CC2)c1`, the “Percent Effect” value is -43.46%.
As for `Cc1cnn(C2CCCN(C(=O)CCc3cnn(C)c3)C2)c1` (stereo unspecified), the figure is -9.516%.
The value for `CNC(=O)[C@@H]1CN(Cc2ccccc2)C[C@H]1C(=O)c1ccc(F)cc1` was 28.54%; that for `O=C(c1cn(-c2ccccc2C(F)(F)F)nn1)N1CCSCC1` was 17.85%.
Consider `CC(NC(=O)Nc1nccs1)C(=O)NC1CCCC1` (stereo unspecified), for which the “Percent Effect” value is 13.09%.
With `NCc1cn(-c2ccccc2C(=O)NCc2ccccc2Cl)cn1`, the “Percent Effect” value amounted to -8.218%.
Consider `CCCN1CCC(c2nc3ccc(-c4ccncc4)cn3n2)CC1.O=C(O)C(F)(F)F.O=C(O)C(F)(F)F`, for which the “Percent Effect” value is listed as -17.17%.
The value for `O=C(NCCCN1CCOCC1)c1ccc(-n2ccc3ccccc32)s1` was -5.378%; that for `Cn1ncc2c(N3CCN(CCO)CC3)nc(C3CCCC3)nc21` was 32.14%.
As for `CCC1=N[C@@]2(CC[C@@H]3CN(CC4CC4)C[C@@H]32)C(=O)N1CC.O=C(O)C(F)(F)F`, the figure is 7.399%.
Turning to `c1cncc(O[C@H]2COCCN(C3CCC3)C2)c1`, the “Percent Effect” value came to 18.67%.
As for `COc1cccc(Cl)c1C(C(=O)O)N1CCC(Cn2cccn2)CC1` (stereo unspecified), the figure is -18.71%; as for `Cc1noc(C(C)Nc2ccc(N3CCOCC3)cc2C)n1` (stereo unspecified), 61.87%.
On to `COc1ccc(C(=O)N2CCCC(C)C2)cc1F` (stereo unspecified), for which the “Percent Effect” value stood at -4.81%.
`Cc1cc(=O)[nH]c(-n2nc(C)c(CCC(=O)NCc3cccs3)c2C)n1`: the “Percent Effect” value is 13.95%.
Consider `O=C(O)C(F)(F)F.O=C1N(CC2CC2)CCC12CCN(Cc1ccoc1)CC2`, for which the “Percent Effect” value was found to be -1.631%.
As for `CCC(=O)N1CCC(c2nc(N3CCCC3)ncc2S(C)(=O)=O)CC1`, the “Percent Effect” value is -19.63%.
On to `CN(C)c1nc2n(c(=O)n1)CCN2C(=O)Nc1ccc(Cl)cc1`, for which the “Percent Effect” value is recorded as -48.51%.
As for `Cc1nc(CN2C(=O)COC3(CCN(CC4CC4)CC3)C2C)cs1.O=C(O)C(F)(F)F` (stereo unspecified), the figure is 6.692%.
The value for `COc1cccc2ncn(C(C)Cn3cccn3)c(=O)c12` (stereo unspecified) was -18.84%; that for `O=C(c1cc(COc2ccc3c(c2)OCO3)[nH]n1)N1CCSCC1` was 102%; that for `Cc1nn(CC(C)C)c(N(C)C)c1CNCCCNS(C)(=O)=O` was 49.77%.
The value for `COc1ccc(C(=O)NCCC(N)=O)c(I)c1` was -0.6619%; that for `CN(CCc1ncnn1-c1ccccc1Cl)C1CCS(=O)(=O)C1` (stereo unspecified) was -16.6%; that for `CN(C(=O)c1ccon1)[C@@H]1CCC[C@@H](Oc2ccccc2)[C@@H]1O` was -13.46%.
On to `Cc1c(C(=O)NC2CCCOC2)nnn1-c1ccccc1` (stereo unspecified), for which the “Percent Effect” value was determined as -4.644%.
As for `COCCn1ccc(=O)c(OCC(=O)Nc2cccc(OC)c2)c1C`, the “Percent Effect” value is listed as -5.179%.
As for `O=C1CO[C@H]2CN(Cc3cccc4[nH]ccc34)C[C@@H]2N1C1CCOCC1`, the figure is 103.3%; as for `CCOc1ccnc(N2CCN(C(=O)c3cccnc3)CC2)n1`, -18.66%; as for `Cc1cnn(CC2CCCN2CCCc2nc3ccccc3o2)c1` (stereo unspecified), 32.71%.
The value for `O=C(CCc1ccco1)Nc1cc(C(F)(F)F)c[nH]c1=O` was 7.769%; that for `Cc1cc(C)nc(Nc2nccnc2C2CCCN(CCO)C2)n1` (stereo unspecified) was 54.85%.
On to `CCOCCC(=O)Nc1cccc(Oc2ccccn2)c1`, for which the “Percent Effect” value is recorded as -2.089%.
Turning to `Cc1cncc(C2CCN(Cc3ccncc3)CC2)n1`, the “Percent Effect” value is on record as 18.56%.
The value for `Cc1cnn(C2CCCN(C(=O)c3ccc(O)nc3)C2)c1` (stereo unspecified) was -59.29%; that for `O=C(O)C(F)(F)F.O=C(O)C(F)(F)F.O=C(O)c1c(-c2cccnc2)ncc2c1CCN(Cc1ccccn1)C2` was -51.27%.
The value for `COc1cc(CNCc2c(C)nn(C)c2N(C)C)ccn1` was 97.38%; that for `NC(=O)CN(Cc1ccc(Br)cc1)C(=O)c1ccccn1` was -15.26%; that for `Cc1nn(C)c(C)c1CCn1cncc1-c1ccc2c(c1)CC(C)N2C.Cl` (stereo unspecified) was 64.61%.
As for `COCC(=O)Nc1ccc(Oc2ccsc2C(=O)O)cc1`, the “Percent Effect” value is 86.45%.
For the compound `Cc1cnc(C(=O)N2CCCC3(CCN(c4cnn(C)c4)C3=O)C2)cn1` (stereo unspecified), the “Percent Effect” value is recorded as -8.899%.
As for `CCC(C)CNc1ccc2oc(COC)nc2c1` (stereo unspecified), the figure is 35.01%; as for `CCn1nc(C)c(CNC(=O)c2nnc3ccc(Cl)cc3n2)c1C`, 64.24%.
As for `O=C(NCc1cccs1)NCC(O)c1ccoc1` (stereo unspecified), the figure is 18.49%; as for `CCOCc1cnc2n1CCN(C(=O)c1ccccc1)C2C` (stereo unspecified), -22.66%.
As to `COc1cccc(CN2CCCCCC2c2sccc2C)c1O` (stereo unspecified), the “Percent Effect” value came to 53.6%.
The value for `COC1CCN(C(=O)c2c(Cl)c3ccccc3n2C)CC1` was 49.28%; that for `CC(C)c1nc(N2CCC(N3CCCC(O)C3)CC2)c2cnn(C)c2n1` (stereo unspecified) was 28.63%; that for `Cn1c(CCN2CCN(CCc3ccccc3)CC2)nc2ccccc21` was 76.94%.
The value for `CNC(=O)CN1CCOCC12CCN(C(=O)c1ccc(C)cc1)CC2.O=C(O)C(F)(F)F` was 15.73%; that for `CCCn1cc(C(=O)N2CCCC(Cc3nccs3)C2)cn1` (stereo unspecified) was -22.26%; that for `CCC/N=c1/c(NC(=O)NCCCOC)c(O)oc2ccccc12` was -33.59%.
As for `CC(=O)Nc1nc(C(=O)NC(C)c2cccnc2)cs1` (stereo unspecified), the figure is -20.46%.
Consider `CCN1CCCC(CNC(=O)C2(c3cc(C)cc(C)c3)CCC2)C1` (stereo unspecified), for which the “Percent Effect” value came to -9.012%.
For the compound `COCCN(Cc1ccccc1)Cc1nc(-c2ccsc2)no1`, the “Percent Effect” value was 50.54%.
The value for `OCCN1CCN(Cc2cc3c(cc2Br)OCCO3)CC1` was -50.33%; that for `CN(Cc1ccc2c(c1)OCO2)C(=O)c1ccc(C2CCCNC2)cc1` (stereo unspecified) was 14.52%.
The value for `CC(C)Oc1cccc(C(O)CNC(=O)CCc2ccncc2)c1` (stereo unspecified) was 31.72%.
The value for `CS(=O)(=O)NCc1ncn2c1CN(C(=O)C1CCCO1)CCC2` (stereo unspecified) was 5.323%; that for `Cc1cc(N2CCC(CO)(CC3CCCCO3)CC2)nc2ccccc12` (stereo unspecified) was -1.855%; that for `CO[C@@H]1CCN(C(=O)c2cc(C)on2)C[C@@H]1Cc1ccccc1` was -19.48%.
Take `CCCn1cc(-c2ccnc(NC3CCc4ccccc43)n2)c(C)n1` (stereo unspecified): the “Percent Effect” value is given as 36.22%.
The value for `Cc1nc2c(c(NCc3nc4ccccc4s3)n1)CCNCC2` was 90.34%.
As for `Oc1ccc(N2CCN(Cc3ccc(F)cc3Br)CC2)cc1`, the “Percent Effect” value is recorded as 105.2%.
Take `CC(N)Cc1ccccc1Sc1ccccc1.O=C(O)/C=C\C(=O)O` (stereo unspecified): the “Percent Effect” value is listed as 13.46%.
The value for `COc1ccnc(N2CCc3ccc(OC(F)F)cc3C2)n1` was 105.8%; that for `CC(C)c1nc(C2CCCN2CCc2ccncc2)no1` (stereo unspecified) was -12.21%; that for `Cn1ncc2c1NC(=O)CC2c1cc(Cl)ccc1F` (stereo unspecified) was 13.85%.
For the compound `NC(=O)C1=NN2C(=NS(=O)(=O)c3ccccc32)N1`, the “Percent Effect” value is given as 18.26%.
`COCC(=O)N1CCCC(c2nc(N)ncc2-c2cccc(F)c2)C1` (stereo unspecified): the “Percent Effect” value is 3.898%.
The value for `COC(=O)[C@H](C)NC(=O)c1cc(-c2cccc(Cl)c2)no1` was 105.7%.
As for `CSc1ccc(C)c(C(=O)Nc2c(C(N)=O)n[nH]c2C)c1`, the figure is -17.81%.

The values are drawn from ChEMBL document CHEMBL3988442, “University of Dundee, Small-Polar-MMV Screening Library” (2021).
